Screening data as filed in PubChem BioAssay.
Compounds with a hit are over-represented: about 4.6% of the library has one in this group of screens.
Peg3 prom inh: Peg3 promoter-driven luciferase inhibitors, primary screen, cell-based, HeLa, luciferase luminescence. 360,000 tested, 1.7% active. AID 588405, 2011. inhibition, % at 20 µM. HeLa PEG-Prom luciferase reporter, overnight;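 active means inhibition of at least 50% at 20 µM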
ABHD5-PLIN5 inh: ABHD5-PLIN5 interaction inhibitors, primary screen, cell lysate, split luciferase complementation, luminescence | Perilipin-5 (Homo sapiens) + 1-acylglycerol-3-phosphate O-acyltransferase ABHD5 (Homo … | Split G. princeps luciferase complementation, 4 h | inhibition, % at 4 µM | 360,000 tested, 0.78% active;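 active means inhibition above the mean inhibition across every tested compound plus 3 SD, cut at about 22% in these data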;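 further: 0% = DMSO only wells and the 100% control is not disclosed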
HIF-2a block: HIF-2a reporter inhibitors, primary screen, luminescence, 786-0 RCC cells; AID 624352, 2012; inhibition, % at 18.8 µM; 786-0 RCC cells HIF-2a reporter, luciferase luminescence, overnight; 360,000 tested, 0.72% active;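 active means inhibition of the luminescence signal of 40% or more relative to plate controls, in a single-dose primary screen at 18.75 µM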
CF NFkB block: inhibitors of PAF-induced NF-kB signaling, primary screen, cell-based, GFP fluorescence, uHTS; KKLEB NF-kB-GFP reporter, GFP fluorescence overnight; inhibition, % at 5 µM; 360,000 tested, 0.86% active;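 active means at least 50% inhibition at 5 µM, scaled per plate between neutral and stimulator controls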;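 further: PAF is a Pseudomonas aeruginosa culture filtrate used as stimulus; plate controls were PAF-stimulated DMSO wells for no effect and unstimulated DMSO wells for full effect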
KKLEB tox: cytotoxicity in KKLEB CF airway cells, primary screen, cytotoxicity control for CF NF-kB inhibitor project, cell-based, uHTS, fluorescence assay plates | KKLEB CF airway cells viability, ATPlite luminescence, overnight; hits give low values; cells stimulated with P. aeruginosa culture filtrate | activity change (cytotoxicity), % at 5 µM | 360,000 tested, 0.36% active | AID 602141, 2011;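 active means corrected activity change at or below -50% at 5 µM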
Mdm2 MdmX PPI: inhibitors of human Mdm2-MdmX association, primary screen, cell-based, luminescence, split luciferase, SaOS-2, uHTS; Protein Mdm4 (Homo sapiens) + E3 ubiquitin-protein ligase Mdm2 (Homo sapiens), …; SaOS-2 split-luciferase Mdm2/MdmX complementation; inhibition, % at 8 µM; 330,000 tested, 3% active; AID 485346, 2010;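 active means inhibition of at least 50% at 8 µM in the primary screen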
Mdm2 MdmX conf: Mdm2-MdmX complex disruptors, retested hits, confirmation, luminescence, single concentration | 10,000 tested, 55% active | inhibition, % at 8 µM | AID 489028, 2010 | Mdm2-MdmX binding, luminescent assay | shares compounds with Mdm2 MdmX PPI; in the data active means inhibition above about 40%
FLuc counter: full-length luciferase signal inhibition, confirmation, counter-screen for Mdm2/MdmX interaction inhibitor project, cell-based, single concentration, SaOS-2; shares compounds with Mdm2 MdmX PPI; SaOS-2 full-length luciferase counterscreen, luminescence; inhibition, % at 8 µM; 6,200 tested, 77% active; AID 504607, 2011;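 active means mean inhibition at 8 µM reaching about 37%, which flags the compound as non-specific, limit read from the data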;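 further: p53-null SaOS-2 cells with luciferase driven by a doxycycline-inducible promoter; compound on cells about two nights before reading with doxycycline added after day one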
* hit, by the source's call; . = no result given.

SMILES	Peg3 prom inh	ABHD5-PLIN5 inh	HIF-2a block	CF NFkB block	KKLEB tox	Mdm2 MdmX PPI	Mdm2 MdmX conf	FLuc counter
COc1ccc(-c2cc(C)no2)cc1S(=O)(=O)N(C)c1ccc(C)cc1	19	-1	1	8	-24	63*	50*	60*
COc1ccc(Cl)cc1C(=O)O/N=C(\N)c1ccc(Cl)cc1	-124	-3	-114	-4	7	71*	45*	81*
CCCCCC(=O)N[C@@H](c1ccccc1)[C@@H](O)C(=O)O[C@H]1C[C@@]2(O)[C@@H](OC(=O)c3ccccc3)C3[C@](C)(C(=O)[C@H](OC(C)=O)C(=C1C)C2(C)C)[C@@H](O)C[C@H]1OC[C@@]31OC(C)=O (some centres not stated)	38	-3	23	20	-20	72*	74*	43*
CCN(CC)c1ccc(/C=N/N=C(N)N)c(O)c1	-27	-2	-16	3	4	62*	52*	83*
O=C(CN1C(=O)c2cccc3cccc(c23)C1=O)N1CCN(c2ccccn2)CC1	8	-4	19	2	-13	50*	-5	.
CCOC(=O)[C@]12CCCC=C1N(Cc1ccco1)C(=O)[C@H](CC(=O)NCCCN1CCCC1=O)C2	.	-3	1	.	.	.	.	.
Cc1ccc(C(=O)/C=C/NNC(=O)c2ccccc2O)cc1	6	1	-19	2	-6	20	.	.
CCOc1ccc(OCC(=O)Nc2ccccc2N2CCCC2)cc1	11	-7	-10	12	-11	51*	72*	60*
O=C(NC(=S)Nc1cccc2cnccc12)c1ccccc1	-7	-8	-33	45	9	61*	34	.
CCN(CC)S(=O)(=O)c1ccc(-c2nnc(SCC(=O)N3CCc4ccccc43)o2)cc1	52*	-2	-8	1	-14	75*	-11	.
O=C1c2ccccc2-c2n[nH]c(=O)c3ccc(N4CCCCC4)c1c23	37	6	15	-40	-4	52*	15	.
COc1ccc(C2=Nn3c(nnc3-c3ccccc3F)SC2)cc1OCC1CC1	53*	-4	6	38	-44	84*	62*	37*
C[C@H]1COC(=O)[C@H](Cc2ccc(F)cc2)CC/C=C/C[C@@H](CC(=O)N[C@@H](CO)Cc2ccccc2)C(=O)N1	16	12	12	-10	-2	1	.	.
COc1ccc(/C=C2\CCCCC2=O)cc1	-61	-8	-95	11	2	-4	.	.
Cc1ccc(N/C(N)=N/c2nc3c(c(=O)[nH]2)CCCC3)c(C)c1	18	0	-7	9	-5	44	.	.
COc1ccc([N+](=O)[O-])cc1Nc1c2ccccc2nc2ccccc12	58*	6	15	2	-35	64*	63*	63*
CCOc1ccc(NC(=O)c2nnn(CC(=O)Nc3ccccc3OCC)c2N)cc1	-33	2	-6	2	-1	-8	.	.
COc1ccc(CN2C(=O)C(CC(=O)NC(c3ccccc3)c3ccccc3)CC(C(=O)N(C(C)C)C(C)C)=C2C)cc1 (configuration not stated)	17	-6	-3	-9	22	.	.	.
CCN=c1scc(-c2ccccc2)n1/N=C/c1ccccn1	-45	-7	-25	-43	-20	85*	66*	127*
CCN1C(=O)[C@H]2[C@@H](c3ccc(-c4ccc(Cl)c(Cl)c4)cc3)N[C@@](Cc3ccccc3)(C(=O)OC)[C@H]2C1=O	18	-4	17	27	1	57*	34	.
Cc1ccc2[nH]c(=O)c3cc(C(=O)N(C)Cc4ccco4)sc3c2c1	-79	10	-111	-5	6	19	.	.
COc1ccc(-c2oc(NC(=O)CSc3nncn3C)c(C#N)c2-c2ccc(OC)cc2)cc1	24	-4	11	-5	0	63*	54*	70*
Cn1c(=O)cc(N2CCN(C(=O)c3ccco3)CC2)[nH]c1=O	11	17	14	-22	14	20	.	.
O=C(CN1C(=O)/C(=C\c2cccc(Cl)c2)Oc2ccccc21)N1CCN(c2ccccn2)CC1	.	.	.	.	.	65*	13	.
CCN1C(c2ccc(F)cc2)=CS/C1=C(/C#N)c1nnc2n1-c1ccccc1SC2	6	12	8	3	6	.	.	.
SMILES	Peg3 prom inh	ABHD5-PLIN5 inh	HIF-2a block	CF NFkB block	KKLEB tox	Mdm2 MdmX PPI	Mdm2 MdmX conf	FLuc counter
CCC(=O)Nc1cccc(-c2cnc3ccccc3n2)c1	-216	2	-230	-2	0	-18	.	.
COC(=O)C[C@@H]1CC[C@H](NC(=O)c2ccc3c(c2)OCO3)[C@@H](CO)O1	.	1	2	.	.	.	.	.
c1ccc(CCNc2ncnc3ccccc23)cc1	-268	-7	-167	46	-13	-1	.	.
Cc1ccc(S(=O)(=O)N2C(=O)/C(=C3\SC(=S)NC3=O)c3ccccc32)cc1	.	.	.	.	.	51*	37	82*
CC(=O)c1cccc(NC(=O)/C(=C/c2ccco2)NC(=O)c2ccco2)c1	4	2	2	8	-9	3	.	.
O=C(Cn1nnc(-c2ccccc2)n1)NNC(=O)c1ccco1	1	-3	23	17	0	-16	.	.
COc1cc(C(=O)Nc2ccc(-c3nc4cc(C)ccc4o3)c(O)c2)cc(OC)c1OC	70*	-3	-6	20	-17	74*	52*	41*
OCc1ccc(-c2cncc3nccn23)cc1	3	0	3	-7	3	.	.	.
CCn1c(=O)cc(SCC(=O)Nc2ccc(C)cn2)c2ccccc21	83*	7	-357	49	8	100*	70*	143*
CC(C)(C)OC(=O)N[C@@H](Cc1ccccc1)c1nnc(S(=O)(=O)Cc2ccccc2)o1	.	.	.	.	.	100*	70*	0
CC(=O)c1cccc(NS(=O)(=O)c2cc(-c3cnc(C4CC4)o3)ccc2C)c1	35	-11	29	-6	-17	57*	60*	61*
Cc1cc(C(=O)N2CCC2(C)C(=O)NS(=O)(=O)c2ccc(Cl)cc2)nn1C (configuration not stated)	13	-8	2	6	-4	.	.	.
COc1cc(CNC(=O)c2cc3ccccc3oc2=O)cc(OC)c1OC	-3	-4	20	0	-4	-11	.	.
COc1ccc(C2=NN(C(=O)COc3ncnc4ccccc34)C(c3ccco3)C2)cc1 (configuration not stated)	39	6	0	17	-21	35	.	.
